# Test results reported in PubChem BioAssay.
# A number with no mark means an inactive call. Active and inactive are the calls of the source.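 How the source made its calls: active means mean inhibition above 46.5%, the solvent-only control mean plus 3 SD; inactive means the rest.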
# Molecular target: Nuclear receptor coactivator 2 (Homo sapiens) (UniProt Q15596)
# Assay: SRC2 coactivator transcriptional activity inhibitors, confirmation, cell-based, luminescence, HEK293, triplicate (AID 652008);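 further: 0% = DMSO-treated cells and 100% = Gossypol at 36 µM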
# Details: HEK293 GAL4-SRC2 luciferase reporter, at 8.9 µM, active compounds read high
# Sequence of Nuclear receptor coactivator 2 (Homo sapiens) (Q15596 whole entry, looked up): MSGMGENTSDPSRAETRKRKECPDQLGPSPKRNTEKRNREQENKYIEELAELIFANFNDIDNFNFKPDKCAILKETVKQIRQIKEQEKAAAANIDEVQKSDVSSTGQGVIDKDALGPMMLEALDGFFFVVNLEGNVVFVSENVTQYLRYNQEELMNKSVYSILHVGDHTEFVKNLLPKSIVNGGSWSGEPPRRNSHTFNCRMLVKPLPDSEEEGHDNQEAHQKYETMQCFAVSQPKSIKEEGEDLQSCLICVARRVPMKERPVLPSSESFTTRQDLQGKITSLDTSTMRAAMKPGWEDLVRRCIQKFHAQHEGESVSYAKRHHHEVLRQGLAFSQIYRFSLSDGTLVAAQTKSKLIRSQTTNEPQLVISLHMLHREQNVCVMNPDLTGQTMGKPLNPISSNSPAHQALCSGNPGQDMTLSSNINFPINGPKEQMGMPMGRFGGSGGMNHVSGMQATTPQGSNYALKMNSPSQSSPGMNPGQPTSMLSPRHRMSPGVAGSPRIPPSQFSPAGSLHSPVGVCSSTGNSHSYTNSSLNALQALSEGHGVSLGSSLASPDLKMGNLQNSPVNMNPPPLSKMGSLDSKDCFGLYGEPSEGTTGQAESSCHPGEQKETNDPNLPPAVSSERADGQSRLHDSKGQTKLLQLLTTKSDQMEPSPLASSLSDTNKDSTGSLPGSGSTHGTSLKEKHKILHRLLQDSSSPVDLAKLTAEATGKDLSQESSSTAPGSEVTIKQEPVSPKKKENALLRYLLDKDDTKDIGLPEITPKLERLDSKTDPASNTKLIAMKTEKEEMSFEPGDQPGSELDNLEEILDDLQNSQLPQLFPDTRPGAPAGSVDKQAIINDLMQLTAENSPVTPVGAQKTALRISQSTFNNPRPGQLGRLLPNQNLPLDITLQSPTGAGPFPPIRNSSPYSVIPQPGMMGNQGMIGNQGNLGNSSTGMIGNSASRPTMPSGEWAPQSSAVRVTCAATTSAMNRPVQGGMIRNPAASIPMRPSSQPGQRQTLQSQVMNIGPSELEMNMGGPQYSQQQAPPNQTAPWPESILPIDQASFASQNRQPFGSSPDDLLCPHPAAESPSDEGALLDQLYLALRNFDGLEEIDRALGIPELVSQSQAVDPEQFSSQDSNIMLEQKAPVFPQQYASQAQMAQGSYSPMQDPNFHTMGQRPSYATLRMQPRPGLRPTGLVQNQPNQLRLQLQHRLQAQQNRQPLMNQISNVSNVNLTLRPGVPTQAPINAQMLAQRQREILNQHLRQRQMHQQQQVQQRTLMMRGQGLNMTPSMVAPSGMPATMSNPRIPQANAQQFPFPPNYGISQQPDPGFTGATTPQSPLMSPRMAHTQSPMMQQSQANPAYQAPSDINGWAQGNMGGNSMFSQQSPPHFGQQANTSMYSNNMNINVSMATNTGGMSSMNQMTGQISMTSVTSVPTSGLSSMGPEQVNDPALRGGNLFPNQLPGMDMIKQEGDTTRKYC
row,SMILES,inhibition
1,CCOC(=O)C1(Cc2ccc(Cl)cc2)CCN(C(C)Cc2ccc(O)c(OC)c2)CC1 (stereo not given),30.1%
2,CC(=O)Nc1cccc(-c2cc(NC(C)=O)c3ncc(-c4ccccc4)n3c2)c1,2.68%
3,O=C(c1ccc(S(=O)(=O)Cc2cc(F)ccc2F)c([N+](=O)[O-])c1)N1CCOCC1,13.5%
4,O=C(CCl)Nc1ccc(C(=O)NCC2COc3ccccc3O2)cc1 (stereo not given),39.9%
5,CCc1cc(CNC(=O)c2ccc3nc(Cc4ccc(OC)c(OC)c4)oc3c2)on1,26.6%
6,COc1ccc(OC)c(NC(=O)COC(=O)CCCN=C2NS(=O)(=O)c3ccccc32)c1,-10.3%
7,O=c1c2ccccc2sn1-c1ccccc1,-17.8%
8,CC(C)[C@H](CO)Nc1nc(NCc2ccc(S(N)(=O)=O)cc2)c2ncn(C(C)C)c2n1,37.8%
9,O=C(O)CCCCCCCCCCC1CCC(O)C1O (stereo not given),65.3% (active)
10,Cc1ccc(S(=O)(=O)C[C@@H]2OC[C@H](C)N2S(=O)(=O)c2ccc(C)cc2)cc1,-6.07%
11,CCN1CCN(C(c2ccc(C(F)(F)F)cc2)c2ccc3cccnc3c2O)CC1 (stereo not given),13.2%
12,COc1ccc(CCNC(=S)N2CCC(C(=O)c3ccc(F)cc3)CC2)cc1OC,20.5%
13,CCS(=O)(=O)c1ncc(Cl)c(C(=O)Nc2ccc(S(=O)(=O)N(C)c3ccccc3)cc2)n1,98% (active)
14,O=C(NC1=NCCS1)C1COc2ccccc2O1 (stereo not given),47.7% (active)
15,Cc1ccc(-n2nc3ccc(N)cc3n2)c(C)c1,21.3%
16,O=C(CCCN1C(=O)/C(=C/c2ccccc2)SC1=S)NCCCn1ccnc1,26.1%
17,Cn1c(=N)n(CC(=O)c2ccc(F)cc2)c2ccccc21,-22.8%
18,NC(=O)C1CCN(CCS(=O)(=O)c2ccc(Cl)cc2)CC1,-24.6%
19,CCCCN1C[C@@H](COCc2ccccc2)Oc2cc(F)ccc2S1(=O)=O,11.9%
20,NCCOc1ccc(C2CCCCC2)cc1,23%

row,SMILES,inhibition
1,CC1=CC(C)(C)Nc2ccc(OC(=O)CN3C(=O)c4ccccc4C3=O)cc21,26.9%
2,CCc1ccc(/C=C2\SC(=S)N(CCCC(=O)NC3=NCCS3)C2=O)cc1,90.5% (active)
3,CC(=O)Nc1nc(-c2ccc3c(c2)CCN3C(=O)C2CC2)c(C)s1,49.3% (active)
4,O=C(NCCS(=O)(=O)N1CCN(c2ccc(F)cc2)CC1)c1ccc(Br)o1,-4.89%
5,COc1cc(/C=C/C(=O)Nc2ccc(OC)c(S(=O)(=O)N3CCOCC3)c2)ccc1OC(F)F,63.1% (active)
6,C=CCN(CC#CCN(C)C(=O)c1cccn1C(=O)OC(C)(C)C)Cc1ccc(OC)cc1OC,-1.62%
7,CC(C)(C)c1ccc(Cn2c(=O)cnc3ccccc32)cc1,56.7% (active)
8,CCc1ccc(/C=C2\SC(=S)N(CCC(=O)NC3=NCCS3)C2=O)cc1,75% (active)
9,CC(=O)Nc1ccc(Nc2nc(C)c([N+](=O)[O-])c(N(C)c3ccccc3)n2)cc1,49.2% (active)
10,COCCn1c(SCC(=O)/C=C2\N(C)c3ccccc3C2(C)C)nnc1-c1ccncc1,8%
11,CCN(CC)S(=O)(=O)c1cccc(C(=O)N/N=C/c2cccc(O)c2O)c1,-7.21%
12,COc1ccc(S(=O)(=O)N/N=C\c2ccc3c(c2)OCO3)c(OC)c1,34.9%
13,O=C(CCl)N(Cc1ccccc1)c1ccccc1,48.6% (active)
14,Cc1ccc2cccc(NS(=O)(=O)c3ccccc3)c2n1,-19.5%
15,Cn1nnnc1Sc1ncnc2scc(-c3ccc(C#N)cc3)c12,30.8%
16,O=[N+]([O-])c1cccc2cnccc12,3.57%
17,COc1cc(OC)c2c(-c3cccc(-c4ccc(N(C)C)cc4)c3)cc(=O)oc2c1,27.6%
18,O=C(CCc1ccncc1)N1CCCC(Nc2ccc(F)c(F)c2)C1 (stereo not given),-7.87%
19,O=C1CSC(c2ccc([N+](=O)[O-])cc2)N1c1ccc(O)cc1 (stereo not given),-13.8%
20,C=C(C(=O)c1ccccc1)C(c1ccccc1)C(C)C(=O)c1ccccc1 (stereo not given),31.4%
